# Results as given in PMC11995724, “Antibiotic target discovery by integrated phenotypic and activity-based profiling of electrophilic fragments” (Cell chemical biology, 2025).
# Out of some 3,200 compounds screened, about 110 (3.4%) showed an effect of 50% or more. Only a selection was taken, and strong results are over-represented in it overall.
# Tested on: T1, V. cholerae SAD30
# T1 construct: SAD30
# Set-up: species or system S. aureus MSSA476 (TSB) or V. cholerae SAD30 (LB); 384-well bacterial growth screen at 25 uM, OD600 relative to DMSO control
# Conditions: relative growth, OD600, LB; 25 µM; inhibitor
row,Structure (SMILES),% of control remaining [%]
1,"O=C(CCl)NCc1ccc(OC(F)(F)F)cc1 [6-G08, 2-chloro-N-{[4-(trifluoromethoxy)phenyl]methyl}acetamide]",91.3072
2,"CC(Cl)C(=O)Nc1ccc(SC(F)F)cc1 (centres unmarked) [4-L09, 2-chloro-N-{4-[(difluoromethyl)sulfanyl]phenyl}propanamide]",88.1604
3,"C=CC(=O)N1CCCCC1c1nc2ccccc2n1C (centres unmarked) [3-F04, 1-[2-(1-methyl-1H-1,3-benzodiazol-2-yl)piperidin-1-yl]prop-2-en-1-one]",96.3242
4,"Cc1ccc(C(=O)CCl)o1 [10-A09, 2-chloro-1-(5-methylfuran-2-yl)ethan-1-one]",117.514
5,"COc1cc(Cl)c(C)cc1NC(=O)C(C#N)=CC=Cc1ccccc1 [8-A21, N-(4-chloro-2-methoxy-5-methylphenyl)-2-cyano-5-phenylpenta-2,4-dienamide]",93.0659
6,"O=C1C=CC(=O)N1c1ccc(F)cc1F [10-F15, 1-(2,4-difluorophenyl)-2,5-dihydro-1H-pyrrole-2,5-dione]",26.4952
7,"O=C(CCl)c1cc2c3c(c1)CC(=O)N3CCC2 [10-G16, 6-(2-chloroacetyl)-1-azatricyclo[6.3.1.0,4,12]dodeca-4(12),5,7-trien-2-one]",27.7421
8,"C=CC(=O)N1CCC(C(=O)N[C@]2(C(=O)OC)CC[C@@H](C)CC2)CC1 [3-E17, methyl (1r,4r)-4-methyl-1-[1-(prop-2-enoyl)piperidine-4-amido]cyclohexane-1-carboxylate]",101.088
9,"C=CC(=O)N1CCN(S(=O)(=O)Cc2ccon2)CC1 [1-J07, 1-{4-[(1,2-oxazol-3-yl)methanesulfonyl]piperazin-1-yl}prop-2-en-1-one]",89.2377
10,"Cn1cc(C(=O)CCl)cc1C(N)=O [10-J06, 4-(2-chloroacetyl)-1-methyl-1H-pyrrole-2-carboxamide]",97.5648
11,"CC(=O)NCCc1ccc(C(=O)CCl)cc1 [10-N03, N-{2-[4-(2-chloroacetyl)phenyl]ethyl}acetamide]",115.8
12,"N#CC(=Cc1ccc(O)cc1)C(=O)Nc1cc(Cl)ccc1Cl [9-F03, 2-cyano-N-(2,5-dichlorophenyl)-3-(4-hydroxyphenyl)prop-2-enamide]",117.947
13,"Cc1ccc([N+](=O)[O-])cc1N1C(=O)C=CC1=O [10-O14, 1-(2-methyl-5-nitrophenyl)-2,5-dihydro-1H-pyrrole-2,5-dione]",26.6511
14,"O=C(CCl)c1ccccn1 [10-J03, 2-chloro-1-(pyridin-2-yl)ethan-1-one]",0
15,"C=CC(=O)Nc1ccccc1Sc1nncs1 [1-G04, N-[2-(1,3,4-thiadiazol-2-ylsulfanyl)phenyl]prop-2-enamide]",100.149
16,"Cn1cc(C(=O)CCl)nn1 [10-M19, 2-chloro-1-(1-methyl-1H-1,2,3-triazol-4-yl)ethan-1-one]",0
17,"CC(NC(=O)CCl)C(=O)N1CCS(=O)(=O)CC1 (centres unmarked) [5-K14, 2-chloro-N-[1-(1,1-dioxo-1lambda6-thiomorpholin-4-yl)-1-oxopropan-2-yl]acetamide]",88.7675
18,"O=C(CCl)Cc1ccc(F)cc1 [10-G15, 1-chloro-3-(4-fluorophenyl)propan-2-one]",95.6945
19,"O=C(CCl)c1cscn1 [10-L08, 2-chloro-1-(1,3-thiazol-4-yl)ethan-1-one]",0
20,"O=C(NC1CC1)C1(C(=O)N2CCSSCC2)CCC1 [10-B21, N-cyclopropyl-1-(1,2,5-dithiazepane-5-carbonyl)cyclobutane-1-carboxamide]",104.89
21,"CC(Cl)C(=O)NCCc1nc2cc(F)ccc2s1 (centres unmarked) [7-P11, 2-chloro-N-[2-(5-fluoro-1,3-benzothiazol-2-yl)ethyl]propanamide]",81.4142
22,"Cc1cc(C(=O)O)ccc1N1C(=O)C=CC1=O [10-G22, 4-(2,5-dioxo-2,5-dihydro-1H-pyrrol-1-yl)-3-methylbenzoic acid]",102.864
23,"Cc1cccc(-n2c(C)cc(C(=O)CCl)c2C)c1 [10-A22, 2-chloro-1-[2,5-dimethyl-1-(3-methylphenyl)-1H-pyrrol-3-yl]ethan-1-one]",108.163
24,"Cc1c(Cl)cccc1NC(=O)C(C)Cl (stereo not drawn) [6-I10, 2-chloro-N-(3-chloro-2-methylphenyl)propanamide]",83.2686

row,Structure (SMILES),% of control remaining [%]
1,"CC(C)CC(=O)Nc1ccc(C(=O)CCl)cc1 [10-N06, N-[4-(2-chloroacetyl)phenyl]-3-methylbutanamide]",76.8362
2,"CC(Cl)C(=O)NCc1csc2ccccc12 (stereo not drawn) [7-C11, N-[(1-benzothiophen-3-yl)methyl]-2-chloropropanamide]",69.5192
3,"COc1ccc(C=C(C#N)C(=O)Nc2ccccc2)cc1 [8-A05, 2-cyano-3-(4-methoxyphenyl)-N-phenylprop-2-enamide]",91.9782
4,"Cc1cc(C(=O)C(C)Cl)c(C)n1Cc1ccco1 (stereo not drawn) [10-E06, 2-chloro-1-{1-[(furan-2-yl)methyl]-2,5-dimethyl-1H-pyrrol-3-yl}propan-1-one]",94.9153
5,"C=CC(=O)NCc1csc(C(C)(C)C)n1 [2-C09, N-[(2-tert-butyl-1,3-thiazol-4-yl)methyl]prop-2-enamide]",91.5854
6,"C=CC(=O)NC1CC(C)Cc2cc(OC)ccc21 (centres unmarked) [3-L17, N-(6-methoxy-3-methyl-1,2,3,4-tetrahydronaphthalen-1-yl)prop-2-enamide]",87.3259
7,"C=CC(=O)NCCc1nc(-c2ccccc2)nn1C [2-M12, N-[2-(1-methyl-3-phenyl-1H-1,2,4-triazol-5-yl)ethyl]prop-2-enamide]",85.4096
8,"CN1C=C(C(F)(F)F)C=CC1=C(C#N)C(=O)Nc1ccccc1F [8-H20, 2-cyano-N-(2-fluorophenyl)-2-[1-methyl-5-(trifluoromethyl)-1,2-dihydropyridin-2-ylidene]acetamide]",66.9613
9,"Cc1cc(C(=O)CCl)c(C)n1CC(N)=O [10-O16, 2-[3-(2-chloroacetyl)-2,5-dimethyl-1H-pyrrol-1-yl]acetamide]",94.6035
10,"COc1ccc([N+](=O)[O-])cc1N1C(=O)C=CC1=O [10-P13, 1-(2-methoxy-5-nitrophenyl)-2,5-dihydro-1H-pyrrole-2,5-dione]",32.7294
11,"COCCn1c(C)cc(C(=O)CCl)c1C [10-D13, 2-chloro-1-[1-(2-methoxyethyl)-2,5-dimethyl-1H-pyrrol-3-yl]ethan-1-one]",99.9026
12,"O=C(CCl)Nc1ccc(F)c(F)c1F [4-M05, 2-chloro-N-(2,3,4-trifluorophenyl)acetamide]",104.033
13,"C=CC(=O)Nc1ccc(Cl)cc1F [1-I10, N-(4-chloro-2-fluorophenyl)prop-2-enamide]",88.0419
14,"C=CC(=O)NC1CS(=O)(=O)C1 [3-P18, N-(1,1-dioxo-1lambda6-thietan-3-yl)prop-2-enamide]",112.909
15,"COc1ccc(N2C(=O)C=CC2=O)c(OC)c1 [10-J15, 1-(2,4-dimethoxyphenyl)-2,5-dihydro-1H-pyrrole-2,5-dione]",26.9628
16,"C=CC(=O)NCC(=C)c1ccccc1 [2-B09, N-(2-phenylprop-2-en-1-yl)prop-2-enamide]",87.2624
17,"Cc1nn(CCC(=O)N2CCSSCC2)c(C)c1[N+](=O)[O-] [10-J05, 3-(3,5-dimethyl-4-nitro-1H-pyrazol-1-yl)-1-(1,2,5-dithiazepan-5-yl)propan-1-one]",92.1099
18,"Cc1ccc(S(=O)(=O)NC2CN(C(=O)CCl)C2)cc1 [5-E07, N-[1-(2-chloroacetyl)azetidin-3-yl]-4-methylbenzene-1-sulfonamide]",95.6604
19,"CC(C)NC(=O)C(C#N)=Cc1ccc(C(F)(F)F)cc1 [8-L13, 2-cyano-N-(propan-2-yl)-3-[4-(trifluoromethyl)phenyl]prop-2-enamide]",68.3209
20,"Cc1ccc(N2C(=O)C=CC2=O)c(C)c1 [10-N07, 1-(2,4-dimethylphenyl)-2,5-dihydro-1H-pyrrole-2,5-dione]",22.5989
21,"C=CC(=O)N1CCC(C(=O)NCCc2c(C)n[nH]c2C)CC1 [2-D04, N-[2-(3,5-dimethyl-1H-pyrazol-4-yl)ethyl]-1-(prop-2-enoyl)piperidine-4-carboxamide]",106.099
22,"O=C(CCl)NC(c1ccccc1)C1CCCCC1 (centres unmarked) [6-E12, 2-chloro-N-[cyclohexyl(phenyl)methyl]acetamide]",79.0217
23,"COC(=O)c1cc(C(=O)CCl)c(C)o1 [10-G13, methyl 4-(2-chloroacetyl)-5-methylfuran-2-carboxylate]",43.6392
